The record followed here is PubChem BioAssay AID623908 (Johns Hopkins Ion Channel Center, 2012).

SMILES strings stand for the structures. Screen size: about 2,500 compounds; about 1,500 (60%) were called active.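 Rule for the calls: active = duplicate-averaged ratio beyond 3 SD from buffer wells, up or down, though filed actives are nearly all decreases; inactive = the rest.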 The set was probably picked from earlier hits. These entries were drawn from the full list.

The assay can be described thus: dye ratio change in CHT-lacking host cells – cell-based, parental HEK293, membrane potential dye, counter-screen for CHT activator project (AID 623908). The following applies: parental HEK293, membrane potential dye fluorescence (FDSS); at 10 µM; measured after EC20 choline addition. (In general: A counterscreen serves to expose hits that act by an unwanted route or on another target.)
With `CN1CCN(c2cc3c(cc2F)c(=O)c(C(=O)O)cn3CCF)CC1`, the ratio readout change is -29.7 (active).
The same measure for `CC(Nc1nc(N2CCN(CCO)CC2)nc2ccccc12)c1ccccc1` (stereo not drawn): -58.8 (active).
As for `CCN(CC)CCCNC(=O)c1cn(C)c2ccc(S(=O)(=O)N(C)C3CCCCC3)cc2c1=O`, the figure is -36.4 (active); as for `Cc1c(C)c2c(OCC(=O)N[C@@H](C(=O)O)c3ccccc3)cc3c(c2oc1=O)CCC(C)(C)O3`, “inactive”.
On to `Nc1scc[n+]1Cc1cccc2cccnc12`, for which the ratio readout change was -43.3 (active).
As for `Cn1c(=NC(=O)c2cnccn2)sc2ccccc21`, the figure is -49.1 (active).
As to `CC(C)CC(COCc1ccc(Cl)cc1)N1CCN(C(=O)c2ccc(C(F)(F)F)cc2)CCC1=O` (stereo not drawn), the ratio readout change entry is “inactive”.
The same measure for `Cn1c(=O)n(Cc2ccco2)c(=N)c2c3c(sc21)CCCC3`: -31.5 (active); for `CCOC(=O)c1cccnc1NC(=O)c1ccncc1`: -20.3 (active).
As for `COC(=O)c1sc(C(F)(F)F)c(-c2ccccc2)c1S(=O)(=O)N(C)C`, the entry is “inactive”; as for `CCCCn1c(N)c(N(CCC(C)C)C(=O)c2ccc(COc3ccccc3)o2)c(=O)[nH]c1=O`, “inactive”.
On to `CCOC(=O)c1cn(CC)c2cc(F)c(F)cc2c1=O`, for which the ratio readout change was -63.5 (active).
Consider `CCn1c(/C=C/Nc2ccccc2)[n+](CC)c2ccc(C(=O)OCC(F)(F)F)cc21`, for which the ratio readout change was -82.7 (active).
The same measure for `Clc1ccc(COn2c(-c3ccc(Cl)cc3Cl)nc3ncccc32)cc1`: “inactive”; for `Cc1nc2c(-c3ccccc3)c(C)[nH]n2c(=O)c1Cl`: “inactive”.
As for `CCN1CCN(c2ccc([N+](=O)[O-])cc2C(=O)c2ccc(Cl)cc2)CC1`, the entry is “inactive”; as for `COc1ccc2nc(/N=C(\N)NC(=O)Nc3ccccc3)nc(C)c2c1`, -41.4 (active).
Take `N#Cc1ccc(/C=C2\CCn3c2nc2cc(C(=O)O)ccc2c3=O)cc1`: the ratio readout change was -55.3 (active).
As for `COc1ccccc1NC(=O)CSc1nnc(-c2ccoc2C)n1CCc1ccccc1`, the entry is “inactive”; as for `Cn1c(=O)[nH]c(=O)c2c1nc(N1CCN(CCO)CC1)n2CCSc1nc2ccccc2s1`, -48.2 (active); as for `Cc1c(CCOC(=O)CC23CC4CC(CC(C)(C4)C2)C3)sc[n+]1Cc1ccc([N+](=O)[O-])cc1`, -47 (active).
The same measure for `CCN1CCCC1CNC(=O)c1cc2c(=O)n(C)c3ccccc3c2n1C` (stereo not drawn): -28 (active).
For `N=c1c2c3c(sc2ncn1CCCN1CCOCC1)CCCCC3`, the ratio readout change is -59.9 (active).
Take `COc1ccccc1NC(=O)CN(c1ccccc1OC)S(=O)(=O)c1ccccc1`: the ratio readout change result is “inactive”.
Turning to `COc1nc(N=C(N)N)nc2c(C)cccc12`, the ratio readout change is -78.8 (active).
Turning to `Cc1ccccc1C(=O)NCC(c1ccco1)N1CCc2ccccc21` (stereo not drawn), the ratio readout change result is “inactive”.
On to `Cc1nnc(-c2ccc(Oc3ccc(C)c(C)c3)c([N+](=O)[O-])c2)o1`, for which the ratio readout change entry was “inactive”.
As for `Cc1ccc(-n2c(SCC(=O)N3c4ccccc4Sc4ccccc43)nnc2-c2ccncc2)cc1`, the entry is “inactive”; as for `CN(C)/C=C/C(=O)c1cnc2sccn2c1=O`, -39.9 (active); as for `Cc1cc(=O)oc2c(C)c(OC(C)C(=O)NC3CCN(Cc4ccccc4)CC3)ccc12` (stereo not drawn), -52.2 (active).
The same measure for `COc1ccc2c(c1)cc1n2CCN=C1NN`: -53.2 (active).
For the compound `COc1ccc([N+](=O)[O-])cc1N(CC(O)CN(CC(C)C)CC(C)C)S(=O)(=O)c1ccc(C)cc1` (stereo not drawn), the ratio readout change entry is “inactive”.
The same measure for `O=C(Nc1ccncc1)c1ccc(Cl)c([N+](=O)[O-])c1`: -45.8 (active); for `CCCCCCCCCCOC(=O)Cn1c(COc2ccc(C)cc2)[n+](C)c2ccccc21`: -48.3 (active).
Take `O=C(c1ccc(F)c(S(=O)(=O)N2CCOCC2)c1)N(CCc1ccccc1)Cc1ccccc1`: the ratio readout change result is “inactive”.
As for `O=[N+]([O-])c1ccc(N2CCNCC2)cc1NCc1cccnc1`, the figure is -59.8 (active).
As for `COc1ccc(C(O)(C2CCCCC2)C(CN2CCCC2)c2ccccc2)cc1` (stereo not drawn), the entry is “inactive”.
For `CCn1cc(S(=O)(=O)c2cccc(C)c2)c(=O)c2cc(F)c(N3CCN(C)CC3)cc21`, the ratio readout change was -55.2 (active).
